Compounds without any hit were thinned out: in the full panel of roughly 83,000, 20% have a hit.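 For each line, cells grew in 96-well plates with the test compound present at a single concentration for 48 hours.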 A number with no mark means an inactive call. Activity calls are given as the source filed them. The calls were made as follows: active = growth percent below 10; inactive = the rest.
Key:
Assay in all cases: NCI-60 one-dose screen, 48 h (100 = growth as untreated, 0 = no growth, -100 = all killed)
Conditions in all cases: 10 µM
HT29 colon = tested on: HT29 colon
SNB-75 CNS = tested on: SNB-75 CNS
SNB-19 CNS = tested on: SNB-19 CNS
U251 CNS = tested on: U251 CNS
SK-MEL-5 melanoma = tested on: SK-MEL-5 melanoma
UACC-62 melanoma = tested on: UACC-62 melanoma
LOX IMVI melanoma = tested on: LOX IMVI melanoma
SK-MEL-28 melanoma = tested on: SK-MEL-28 melanoma
SK-MEL-2 melanoma = tested on: SK-MEL-2 melanoma

SMILES	growth (HT29 colon)	growth (SNB-75 CNS)	growth (SNB-19 CNS)	growth (U251 CNS)	growth (SK-MEL-5 melanoma)	growth (UACC-62 melanoma)	growth (LOX IMVI melanoma)	growth (SK-MEL-28 melanoma)	growth (SK-MEL-2 melanoma)
O=C(/C(=C/c1ccccc1)CN1CCCCC1)c1ccccc1	-30.6% (active)	30.6%	45.9%	-22.7% (active)	-86% (active)	-67% (active)	-75.1% (active)	-63% (active)	-67% (active)
O=C1/C(=C\c2ccc(Cl)cc2)CN(C(=O)c2ccccc2)C/C1=C\c1ccc(Cl)cc1	-84.9% (active)	51.4%	68.2%	-74% (active)	66.8%	34.6%	-51.8% (active)	59.7%	–
Nc1ccc2c(c1)Cc1cc(N)c(Br)cc1-2	107%	67.1%	114%	108%	97.8%	96.7%	96.8%	115%	116%
CSc1nc(=O)n(Cc2ccc(F)cc2)c(=O)n1Cc1ccc(C)cc1	101%	74.9%	100%	94.7%	107%	93.5%	90.9%	108%	108%
COc1ccc2c(c1)nc(N)c1c3cccnc3cn21	-5.58% (active)	42%	35.9%	12.7%	-38.1% (active)	16%	35.1%	62.6%	53.2%
Cc1ncc(-c2ccoc2)c(NC2CCCCCC2)n1	99.4%	97%	105%	93.5%	99.6%	104%	96.9%	128%	–
O=[P@@]1(c2ccccc2)O[C@H](COCc2ccccc2)[C@@H](OCc2ccccc2)[C@H](OCc2ccccc2)[C@H]1O	90.8%	-12.1% (active)	55.3%	39.4%	73%	50.8%	95.7%	97%	67.2%
N#Cc1c(C#N)c(SSc2c(C#N)c(C#N)c(N)n2-c2ccccc2)n(-c2ccccc2)c1N	101%	71.7%	103%	114%	96.7%	94.8%	96.4%	–	98.5%
COc1cc(C2CC(c3ccc(Nc4ccnc5cc(Cl)ccc45)cc3)=NN2c2ccc(Cl)cc2)cc(OC)c1OC (stereo not drawn)	32.6%	57.2%	67.9%	51.9%	46.8%	22.2%	56.3%	67.4%	55.2%
COc1ccc(Oc2nc(NC3CCCC3)nc(Sc3ccc(OC)cc3)n2)cc1	43.7%	75.3%	90.9%	44.4%	45.7%	71.1%	72.6%	86%	–
O=C(Nc1ccc(Cl)cc1)N1NC(c2ccc(Cl)cc2)C=C1c1ccccc1 (stereo not drawn)	103%	72.1%	109%	97.1%	94.6%	105%	104%	109%	107%
CC(C)(C)c1cc(Br)cc(C(C)(C)C)c1O	113%	95.7%	104%	99.8%	102%	99.3%	99.1%	112%	118%
O=S(=O)(NCCCNc1nccc(-c2c(-c3ccc(F)cc3)nc3sccn23)n1)c1ccc(F)cc1	3.28% (active)	40.7%	93.2%	35.9%	31.6%	18.5%	28.3%	67.3%	–
Cc1cc(C)c2c(n1)sc1c(Nc3ccc(Cl)cc3)ncnc12	27.5%	32.7%	10.4%	22.5%	32.7%	-11% (active)	-16.9% (active)	55.3%	82.8%
CC(=O)C1CCC2C3CC(F)C4=CC(=O)CCC4(C)C3C(O)CC12C (stereo not drawn)	101%	103%	109%	104%	102%	103%	101%	112%	137%
N#Cc1cc(-c2cc3ccccc3o2)oc1N	7.97% (active)	24.4%	24.5%	3.63% (active)	-86.7% (active)	29.2%	3.98% (active)	41.2%	10.2%
C/C(=N\Nc1nc2ccccc2s1)c1ccncn1	25.1%	61.8%	51.1%	33.6%	31.4%	41.7%	31.5%	–	63%
COc1ccc(-c2cc(-c3ccc(N(C)C)cc3)c(C#N)c(N3CCCC3)n2)cc1	63.2%	99.7%	90.1%	86%	58.5%	102%	34.2%	93.4%	84%
COc1cc(-c2cc(/C=C/C(=O)c3ccc(F)c(F)c3)[nH]n2)cc(OC)c1OC	53.7%	56.7%	67.8%	41.5%	75.6%	51.4%	55.9%	73.4%	83.1%
CC(=O)c1cc(Cl)ccc1O	106%	95.4%	113%	107%	103%	108%	102%	109%	110%
CC(=O)c1nc2ccccc2n1CCN1CCN(C)CC1	-3.6% (active)	6.87% (active)	73.7%	28.4%	38.5%	50.7%	36.7%	48%	25.4%
CCCCCCCCCCCCC1C/C=C\CCCC(=O)O1 (stereo not drawn)	107%	102%	110%	109%	109%	108%	113%	126%	111%
Cc1ccc(-c2nc(/C=C3/C(=O)N(C)c4ccc(F)cc43)c3ccccn23)cc1	112%	87.4%	101%	80.8%	95.6%	97.8%	95.9%	108%	115%
N=C(N)c1ccc(-c2ccc(-c3cccs3)s2)s1	-79.5% (active)	-31.7% (active)	-13.4% (active)	-85.9% (active)	-9.08% (active)	-90.7% (active)	-75.7% (active)	-94.7% (active)	-0.961% (active)
c1ccc2c(c1)oc1c3cccnc3ccc21	95.8%	70.1%	95.3%	97.9%	96.7%	92.8%	87.1%	92.7%	–
c1ccc(CNc2ncnc3scc(-c4cccs4)c23)nc1	91.2%	64.6%	67.2%	75.7%	14.8%	56%	74.2%	96.7%	–
COc1ccc(-c2nn(-c3cccc(NC(=O)Nc4ccc(Cl)c(C(F)(F)F)c4)c3)cc2-c2ccncc2)cc1Cl	2.78% (active)	25.6%	32.2%	-41.1% (active)	14.7%	-2.96% (active)	19.9%	23%	–
Cn1c([N+](=O)[O-])cnc1/C=C1\Oc2ccc(Cl)cc2C1=O	-10.1% (active)	15.7%	-10.5% (active)	-18.2% (active)	-92.7% (active)	-74.2% (active)	-57.5% (active)	-22.1% (active)	-42.2% (active)

— PubChem BioAssay (NCI)
